In PubChem BioAssay (EPA / NIEHS) one finds outcome and AC50 data, which are given here for five molecules.

Molecules are shown by their SMILES. Where “and” joins values, the source holds several entries; their conditions need not be identical. Equal values may be shown once. Records with an inconclusive call do not appear. Some structures have more than one record in an assay (separate samples or runs), and their calls can disagree. Calls of active or inactive are those of the source. The calls were made as follows, unless noted: active = hit-call score of the fitted dose curve at least 0.9, where 1 is the maximum; inactive = score below 0.9.

The target of assay [1] is Myc proto-oncogene protein (Homo sapiens) (UniProt P01106). The experiment in a line: ATG_Myc_CIS: Attagene CIS-FACTORIAL HepG2 Assay for human Myelocytomatosis (Myc) Proto-Oncogene Transcription Factor (AID 2282990). Particulars: HepG2, Attagene cis-reporter transcription factor activity; actives raise or lower the signal. In outline: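 HepG2, transient MRTU transfection (cis promoters, endogenous TFs); 24 h dosing; TriZol RNA → oligo(dT) RT → PCR → 6-FAM primer extension → HpaI cut → CE. Bidirectional fit vs DMSO.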
Myc proto-oncogene protein (Homo sapiens), sequence (P01106 whole entry, looked up): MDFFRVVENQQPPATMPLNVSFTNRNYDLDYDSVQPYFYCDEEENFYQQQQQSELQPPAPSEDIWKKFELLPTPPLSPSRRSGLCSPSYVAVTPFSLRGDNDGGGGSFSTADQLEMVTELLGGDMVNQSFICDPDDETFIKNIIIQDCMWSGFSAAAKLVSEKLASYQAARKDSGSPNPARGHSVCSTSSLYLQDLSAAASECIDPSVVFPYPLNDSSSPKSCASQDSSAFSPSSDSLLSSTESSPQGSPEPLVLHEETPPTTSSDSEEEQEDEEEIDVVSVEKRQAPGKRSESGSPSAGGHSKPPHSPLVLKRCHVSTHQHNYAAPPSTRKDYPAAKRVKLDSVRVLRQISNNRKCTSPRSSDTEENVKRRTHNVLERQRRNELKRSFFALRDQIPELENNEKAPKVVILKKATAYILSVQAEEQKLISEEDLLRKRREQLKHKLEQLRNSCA

A short description of assay [2]: ATG_NF_kB_CIS: Attagene CIS-FACTORIAL HepG2 Assay for human Nuclear Factor Kappa B (NF-kB) (AID 2282991). The settings on record: HepG2 Attagene cis-factorial NF-kB reporter mRNA; actives raise or lower the signal. An outline of the steps: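 Fluorescence of labelled RT-PCR products separated by capillary electrophoresis gives reporter mRNA levels from transfected HepG2 cells exposed 24 h; values are fitted in both directions relative to DMSO.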

The nature of assay [3]: ATG_NRF2_ARE_CIS: Attagene CIS-FACTORIAL HepG2 Assay for human Nuclear Factor Erythroid 2 Related Factor 2 (NFR2) response to Antioxidant Response Elements (ARE) (AID 2282992). The settings on record: HepG2 Attagene ARE/NRF2 reporter, transcription factor activity; actives raise or lower the signal. In outline: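 Multiplexed reporter mRNA profiling in HepG2 after a 24 h chemical exposure. Curves fitted in both directions relative to DMSO negative control.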

Assay [4] is described as follows: ATG_Oct_MLP_CIS: Attagene CIS-FACTORIAL HepG2 Assay for human Octamer-Binding Transcription Factor (Oct) (AID 2282993). The settings on record: HepG2 Attagene cis-factorial Oct reporter, mRNA; actives raise or lower the signal. An outline of the steps: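 Cells of the HepG2 line express promoter-controlled reporter sequences whose mRNA levels, after 24 h treatment, are measured by RT-PCR and capillary electrophoresis. Increases and decreases are scored relative to DMSO.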

Assay [5] has as its target Cellular tumor antigen p53 (Homo sapiens) (UniProt P04637). Description: ATG_p53_CIS: Attagene CIS-FACTORIAL HepG2 Assay for human p53 Transcription Factor (AID 2282994). The settings on record: HepG2 p53 cis-element reporter, Attagene mRNA; actives raise or lower the signal. An outline of the steps: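 Multiplexed reporter mRNA assay in human HepG2 liver cells; cis-regulated units report endogenous factor activity. Values come from bidirectional curve fitting against DMSO negative control after 24 h treatment.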

Assay [6] is described as follows: BSK_3C_TissueFactor: BioMAP Diversity Plus: 3C Assay for Tissue Factor Biomarker Activity (AID 2282997). The settings on record: BioMAP 3C HUVEC, tissue factor biomarker readout; actives raise or lower the signal. An outline of the steps:
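ELISA read-out of Tissue Factor levels on human umbilical vein endothelium collected 24 h after chemical dosing. Gain or loss of signal was fitted relative to DMSO.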

Assay [7] is described as follows: BSK_3C_uPAR: BioMAP Diversity Plus: 3C Assay for Urokinase-type plasminogen activator receptor (uPAR) Biomarker Activity (AID 2282998). Particulars: BioMAP 3C HUVEC, uPAR biomarker ELISA; actives raise or lower the signal. An outline of the steps: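 Endothelial primary cells of human umbilical vein origin received test chemical; 24 h later uPAR was assayed by ELISA. Fitting was bidirectional, DMSO as negative control.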
Background: An ELISA detects its analyte on a solid surface through an enzyme-linked reagent.

Assay [8] can be described thus: BSK_3C_VCAM1: BioMAP Diversity Plus: 3C Assay for Vascular cell adhesion molecule 1 (VCAM1) Biomarker Activity (AID 2282999). Particulars: BioMAP 3C HUVEC, VCAM1 ELISA, cytokine-stimulated; actives raise or lower the signal. An outline of the steps:
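Endothelial cells from human umbilical vein are treated with test chemical. At 24 h, VCAM-1 is measured by ELISA, and responses in either direction are fitted relative to DMSO.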

Assay [9] can be described thus: BSK_4H_Eotaxin3: BioMAP Diversity Plus: 4H Assay for Eotaxin 3 Biomarker Activity (AID 2283000).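 As to outcome: CCL26 protein level quantified by ELISA in parallel with SRB cytotoxicity check.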 The settings on record: primary human endothelial cells (HUVEC); actives raise or lower the signal. An outline of the steps: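 Chemicals were added to human umbilical vein endothelium cultures, and Eotaxin-3 was quantified by ELISA at 24 h. Values were derived by bidirectional fitting with DMSO serving as negative control and activity baseline.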

Assay [10] has as its target human Peroxisome Proliferator-activated Receptor alpha (PPARa), PPARA (gene 5465) (UniProt Q07869). The experiment in a line: ATG_PPARa_TRANS: Attagene TRANS-FACTORIAL HepG2 Assay for human Peroxisome Proliferator-activated Receptor alpha (PPARa) (AID 2283001; active = hit-call score of the fitted dose curve at least 0.9, where 1 is the maximum). In outline: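 Reporter transcripts from GAL4-UAS units in transfected HepG2 were quantified 24 h after dosing. Detection used reverse transcription, PCR, fluorescent primer extension and capillary electrophoresis, with DMSO as baseline.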

Read-out in assay [11]: Intercellular Adhesion Molecule 1 (ICAM1), ICAM1 (gene 3383)
The experiment in a line: BSK_3C_ICAM1: BioMAP Diversity Plus: 3C Assay for Intercellular Adhesion Molecule 1 (ICAM1) Biomarker Activity (AID 2283003). Particulars: primary human endothelial cells (HUVEC); actives raise or lower the signal. In outline:
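Primary human umbilical vein endothelial cells in the BioMAP 3C system were exposed to chemicals for 24 h, then ICAM-1 was quantified by ELISA. Activity was fitted bidirectionally against the DMSO negative control baseline.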

Assay [12] has as its target Retinoic acid receptor alpha (Homo sapiens) (UniProt P10276). Description: ATG_RARa_TRANS: Attagene TRANS-FACTORIAL HepG2 Assay for human Retinoic Acid Receptor alpha (RARa) (AID 2283005; active = hit-call score of the fitted dose curve at least 0.9, where 1 is the maximum). In outline: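 Reporter transcripts, measured by RT-PCR with fluorescent labeling and capillary electrophoresis after 24 h dosing, reflect activity of an exogenous human RARa–GAL4 fusion in transiently transfected HepG2. Fitted for increase relative to DMSO.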

A short description of assay [13]: BSK_3C_Proliferation: Cell Proliferation Assessment in the BioMAP Diversity Plus: 3C Assay (AID 2283006).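 As to AC50: potency may reflect either rise or fall in cell number versus DMSO.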 The settings on record: primary human endothelial cells (HUVEC). An outline of the steps:
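Human umbilical vein endothelial cells were grown sub-confluent and exposed to chemical for 48 h, then fixed with 10% TCA and stained with 0.1% sulforhodamine B; absorbance at 560 nm gave relative cell number, fitted bidirectionally against DMSO baseline.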

Assay [14] addresses Peroxisome proliferator-activated receptor gamma (Homo sapiens) (UniProt P37231). Description: ATG_PPARg_TRANS: Attagene TRANS-FACTORIAL HepG2 Assay for human Peroxisome Proliferator-activated Receptor-gamma (PPARg) (AID 2283007; active = hit-call score of the fitted dose curve at least 0.9, where 1 is the maximum). An outline of the steps: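 Twenty-four hours after chemical dosing of transiently transfected HepG2 cells, isolated RNA was converted to cDNA, reporter sequences amplified and 6-FAM-labelled, then HpaI-digested and analysed by capillary electrophoresis. Signal increase against DMSO was fitted.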

The target of assay [15] is Nuclear receptor subfamily 1 group I member 2 (Homo sapiens) (UniProt O75469). Description: ATG_PXR_TRANS: Attagene TRANS-FACTORIAL HepG2 Assay for human Pregnane X Receptor (PXR) (AID 2283008; active = hit-call score of the fitted dose curve at least 0.9, where 1 is the maximum). An outline of the steps: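 Measures mRNA induction of a GAL4-UAS-driven reporter in human HepG2 cells transiently expressing PXR fused to Gal4, following 24 h treatment. DMSO served as negative control and baseline.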
Nuclear receptor subfamily 1 group I member 2 (Homo sapiens), sequence (O75469 whole entry, looked up, the tested form may be a part): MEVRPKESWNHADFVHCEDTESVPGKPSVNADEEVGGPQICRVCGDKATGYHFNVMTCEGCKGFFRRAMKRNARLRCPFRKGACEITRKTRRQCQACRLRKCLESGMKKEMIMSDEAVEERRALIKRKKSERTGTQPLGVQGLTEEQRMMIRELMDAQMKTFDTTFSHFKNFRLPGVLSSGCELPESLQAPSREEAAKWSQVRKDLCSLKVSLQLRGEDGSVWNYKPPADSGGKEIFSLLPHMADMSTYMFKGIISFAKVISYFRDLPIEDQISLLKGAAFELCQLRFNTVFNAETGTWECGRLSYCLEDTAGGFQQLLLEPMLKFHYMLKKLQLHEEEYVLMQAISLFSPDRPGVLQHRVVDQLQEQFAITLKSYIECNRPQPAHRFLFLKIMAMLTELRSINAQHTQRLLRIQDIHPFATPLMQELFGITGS

The target in assay [16] is human Retinoic Acid Receptor gamma (RARg), RARG (gene 5916) (UniProt P13631). Description: ATG_RARg_TRANS: Attagene TRANS-FACTORIAL HepG2 Assay for human Retinoic Acid Receptor gamma (RARg) (AID 2283009; active = hit-call score of the fitted dose curve at least 0.9, where 1 is the maximum). An outline of the steps:
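HepG2 cells transiently transfected with multiplexed reporter units expressing chimeric RARg-GAL4 and GAL4-UAS-driven reporters; 24 h compound exposure. Reporter mRNA quantified by RT-PCR with fluorescent labelling and capillary electrophoresis; gain-of-signal fitted relative to DMSO baseline.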

For assay [17], the target named is human RAR-related Orphan Receptor beta (RORb), RORB (gene 6096) (UniProt Q92753). The experiment in a line: ATG_RORb_TRANS: Attagene TRANS-FACTORIAL HepG2 Assay for human RAR-related Orphan Receptor beta (RORb) (AID 2283010; active = hit-call score of the fitted dose curve at least 0.9, where 1 is the maximum). An outline of the steps: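 HepG2 cells were transiently transfected with multiplexed GAL4-UAS reporter units expressing chimeric nuclear receptor–GAL4 proteins, then dosed for 24 h. Reporter mRNA was quantified by RT-PCR with fluorescent labelling and capillary electrophoresis; gain of signal was fitted relative to DMSO.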
human RAR-related Orphan Receptor beta (RORb), RORB (gene 6096), sequence (Q92753 whole entry, looked up, the tested form may be a part): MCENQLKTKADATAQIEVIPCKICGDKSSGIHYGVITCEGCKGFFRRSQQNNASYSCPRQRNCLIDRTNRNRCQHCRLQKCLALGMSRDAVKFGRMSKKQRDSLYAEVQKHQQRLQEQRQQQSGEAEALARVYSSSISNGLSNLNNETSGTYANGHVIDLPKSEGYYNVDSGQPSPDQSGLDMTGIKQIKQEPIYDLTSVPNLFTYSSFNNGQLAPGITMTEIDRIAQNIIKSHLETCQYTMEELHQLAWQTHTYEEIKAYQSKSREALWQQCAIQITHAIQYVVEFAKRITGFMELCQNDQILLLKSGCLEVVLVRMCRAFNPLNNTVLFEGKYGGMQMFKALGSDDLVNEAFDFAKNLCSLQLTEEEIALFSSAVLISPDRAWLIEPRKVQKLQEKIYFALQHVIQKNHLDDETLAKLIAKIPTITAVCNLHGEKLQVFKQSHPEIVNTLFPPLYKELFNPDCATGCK

In assay [18] the target is human RAR-related Orphan Receptor gamma (RORg), RORC (gene 6097) (UniProt P51449). Description: ATG_RORg_TRANS: Attagene TRANS-FACTORIAL HepG2 Assay for human RAR-related Orphan Receptor gamma (RORg) (AID 2283011; active = hit-call score of the fitted dose curve at least 0.9, where 1 is the maximum). An outline of the steps: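 First, HepG2 liver cells were transfected with GAL4-UAS-driven reporter constructs and the RORg-Gal4 fusion. Next, they were treated with chemical for 24 h. Finally, reporter mRNA was quantified by RT-PCR and capillary electrophoresis, with upward activity fitted against DMSO.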
human RAR-related Orphan Receptor gamma (RORg), RORC (gene 6097), sequence (P51449 whole entry, looked up, the tested form may be a part): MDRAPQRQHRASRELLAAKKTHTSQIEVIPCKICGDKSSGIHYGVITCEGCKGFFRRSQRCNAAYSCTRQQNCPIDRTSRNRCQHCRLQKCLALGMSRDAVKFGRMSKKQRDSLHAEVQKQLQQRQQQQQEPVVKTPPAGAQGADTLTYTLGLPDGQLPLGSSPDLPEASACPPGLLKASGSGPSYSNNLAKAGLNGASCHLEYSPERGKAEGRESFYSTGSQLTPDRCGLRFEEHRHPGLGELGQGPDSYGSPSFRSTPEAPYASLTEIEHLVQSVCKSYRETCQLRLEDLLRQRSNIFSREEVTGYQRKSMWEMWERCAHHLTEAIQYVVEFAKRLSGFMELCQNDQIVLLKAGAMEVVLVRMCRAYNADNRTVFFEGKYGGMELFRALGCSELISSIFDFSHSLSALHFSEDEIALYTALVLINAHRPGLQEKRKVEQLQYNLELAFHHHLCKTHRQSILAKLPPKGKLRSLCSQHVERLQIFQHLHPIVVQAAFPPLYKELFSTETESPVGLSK

The target in assay [19] is Retinoic acid receptor RXR-alpha (Homo sapiens) (UniProt P19793). Description: ATG_RXRa_TRANS: Attagene TRANS-FACTORIAL HepG2 Assay for human Retinoid X Receptor alpha (RXRa) (AID 2283012; active = hit-call score of the fitted dose curve at least 0.9, where 1 is the maximum). In outline:
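HepG2 cells transiently transfected with multiplexed GAL4-UAS reporter units and chimeric NR-GAL4 fusions, dosed 24 h. Reporter mRNA measured by RT-PCR, FAM labelling, HpaI digestion and capillary electrophoresis; gain-of-signal fitted relative to DMSO baseline.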

The target of assay [20] is human Peroxisome Proliferator-activated Receptor delta (PPARd), PPARD (gene 5467) (UniProt Q03181). The experiment in a line: ATG_PPARd_TRANS: Attagene TRANS-FACTORIAL HepG2 Assay for human Peroxisome Proliferator-activated Receptor delta (PPARd) (AID 2283002; active = hit-call score of the fitted dose curve at least 0.9, where 1 is the maximum). An outline of the steps: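 Transient HepG2 transfection (multiple GAL4-UAS RTUs, chimeric receptor-Gal4); 24 h dosing; total RNA → oligo(dT) RT → PCR → 6-FAM primer extension → HpaI cut → CE. Positive direction vs DMSO.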

Retinoic acid receptor alpha (Homo sapiens), sequence (P10276 whole entry, looked up, the tested form may be a part): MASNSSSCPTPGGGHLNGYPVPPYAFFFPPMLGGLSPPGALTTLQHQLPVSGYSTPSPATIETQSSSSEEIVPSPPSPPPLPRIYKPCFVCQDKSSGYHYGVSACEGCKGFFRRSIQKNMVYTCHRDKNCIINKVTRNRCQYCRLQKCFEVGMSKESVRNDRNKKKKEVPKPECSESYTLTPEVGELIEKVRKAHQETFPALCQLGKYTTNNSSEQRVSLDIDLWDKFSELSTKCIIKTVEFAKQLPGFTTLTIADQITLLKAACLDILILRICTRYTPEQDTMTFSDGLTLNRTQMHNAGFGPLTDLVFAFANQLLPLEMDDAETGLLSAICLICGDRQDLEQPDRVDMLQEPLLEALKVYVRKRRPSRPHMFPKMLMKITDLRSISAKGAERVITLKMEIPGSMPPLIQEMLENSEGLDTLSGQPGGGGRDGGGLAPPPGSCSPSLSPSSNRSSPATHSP
Retinoic acid receptor RXR-alpha (Homo sapiens), sequence (P19793 whole entry, looked up, the tested form may be a part): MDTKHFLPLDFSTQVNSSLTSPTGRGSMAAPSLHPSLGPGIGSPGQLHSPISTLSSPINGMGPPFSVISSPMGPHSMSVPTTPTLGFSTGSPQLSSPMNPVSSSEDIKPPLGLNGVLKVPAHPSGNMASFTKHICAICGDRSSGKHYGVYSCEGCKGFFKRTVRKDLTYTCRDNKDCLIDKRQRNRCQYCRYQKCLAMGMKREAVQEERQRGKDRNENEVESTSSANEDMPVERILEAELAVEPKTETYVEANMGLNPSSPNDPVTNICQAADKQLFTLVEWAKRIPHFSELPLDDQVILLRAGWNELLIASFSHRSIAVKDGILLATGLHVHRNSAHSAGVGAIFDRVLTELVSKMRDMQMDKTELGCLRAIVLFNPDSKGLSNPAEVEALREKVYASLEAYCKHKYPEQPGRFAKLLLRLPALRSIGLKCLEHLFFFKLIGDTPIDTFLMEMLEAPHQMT
human Peroxisome Proliferator-activated Receptor alpha (PPARa), PPARA (gene 5465), sequence (Q07869 whole entry, looked up, the tested form may be a part): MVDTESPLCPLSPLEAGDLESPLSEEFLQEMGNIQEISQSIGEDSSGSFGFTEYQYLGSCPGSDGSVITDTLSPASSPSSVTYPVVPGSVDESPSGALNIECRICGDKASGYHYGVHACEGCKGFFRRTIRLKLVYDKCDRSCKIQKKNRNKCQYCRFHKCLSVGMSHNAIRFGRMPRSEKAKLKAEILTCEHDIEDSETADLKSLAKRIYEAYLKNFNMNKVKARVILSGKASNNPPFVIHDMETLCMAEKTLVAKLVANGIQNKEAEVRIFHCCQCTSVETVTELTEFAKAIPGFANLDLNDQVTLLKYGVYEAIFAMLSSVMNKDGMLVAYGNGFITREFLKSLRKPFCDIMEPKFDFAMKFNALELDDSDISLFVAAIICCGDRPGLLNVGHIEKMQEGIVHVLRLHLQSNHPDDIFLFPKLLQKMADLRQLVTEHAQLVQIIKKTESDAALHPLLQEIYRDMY
Cellular tumor antigen p53 (Homo sapiens), sequence (P04637 whole entry, looked up): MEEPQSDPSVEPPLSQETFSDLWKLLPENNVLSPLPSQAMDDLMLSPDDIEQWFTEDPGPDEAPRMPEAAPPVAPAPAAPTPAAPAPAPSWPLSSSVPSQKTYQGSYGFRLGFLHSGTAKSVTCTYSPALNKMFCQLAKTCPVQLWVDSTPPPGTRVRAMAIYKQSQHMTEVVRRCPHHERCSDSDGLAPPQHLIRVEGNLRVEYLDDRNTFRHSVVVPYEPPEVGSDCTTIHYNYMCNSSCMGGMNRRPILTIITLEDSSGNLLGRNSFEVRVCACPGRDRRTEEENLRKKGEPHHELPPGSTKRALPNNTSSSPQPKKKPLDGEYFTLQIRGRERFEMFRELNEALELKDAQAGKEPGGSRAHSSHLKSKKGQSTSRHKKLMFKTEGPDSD
human Retinoic Acid Receptor gamma (RARg), RARG (gene 5916), sequence (P13631 whole entry, looked up, the tested form may be a part): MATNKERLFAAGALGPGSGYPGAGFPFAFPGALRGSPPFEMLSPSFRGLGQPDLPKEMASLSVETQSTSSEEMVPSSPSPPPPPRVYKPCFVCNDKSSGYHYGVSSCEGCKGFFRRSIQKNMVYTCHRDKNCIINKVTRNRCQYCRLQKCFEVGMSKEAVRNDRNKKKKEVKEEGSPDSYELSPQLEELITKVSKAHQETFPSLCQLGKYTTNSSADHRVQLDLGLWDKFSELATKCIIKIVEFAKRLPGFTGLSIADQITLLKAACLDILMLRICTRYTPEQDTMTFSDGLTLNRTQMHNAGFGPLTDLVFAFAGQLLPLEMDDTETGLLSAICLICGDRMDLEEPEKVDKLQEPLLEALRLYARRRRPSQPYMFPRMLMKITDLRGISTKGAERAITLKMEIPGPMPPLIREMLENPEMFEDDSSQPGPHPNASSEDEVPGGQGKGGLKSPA
Peroxisome proliferator-activated receptor gamma (Homo sapiens), sequence (P37231 whole entry, looked up): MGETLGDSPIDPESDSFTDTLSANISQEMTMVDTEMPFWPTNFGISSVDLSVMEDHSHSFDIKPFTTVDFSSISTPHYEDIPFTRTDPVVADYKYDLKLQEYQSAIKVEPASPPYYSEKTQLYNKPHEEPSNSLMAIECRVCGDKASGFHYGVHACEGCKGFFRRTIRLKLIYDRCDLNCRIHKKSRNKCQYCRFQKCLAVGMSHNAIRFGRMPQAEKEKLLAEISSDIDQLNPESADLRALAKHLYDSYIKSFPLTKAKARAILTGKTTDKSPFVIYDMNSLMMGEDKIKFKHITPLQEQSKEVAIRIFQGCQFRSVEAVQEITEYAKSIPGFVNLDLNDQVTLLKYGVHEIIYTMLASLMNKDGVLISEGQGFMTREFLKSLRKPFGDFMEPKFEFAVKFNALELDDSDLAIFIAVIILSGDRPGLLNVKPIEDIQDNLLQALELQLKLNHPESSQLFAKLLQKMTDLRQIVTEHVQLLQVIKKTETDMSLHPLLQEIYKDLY

Consider `O=C(O)C(F)(F)C(F)(F)C(F)(F)C(F)(F)C(F)(F)C(F)(F)C(F)(F)C(F)(F)C(F)(F)C(F)(F)F`, for which the molecule was called inactive in [1], in assay [2], in [3], in assay [4], in assay [6] and in assay [7]. In addition, the outcome in assay [8], in assay [9], in assay [10], in [11], in assay [12] and in assay [15] was inactive. Also, the outcome in assay [16], in assay [17], in assay [18] and in assay [19] was inactive. The half-maximal activity concentration (AC50) in assay [2] is 95.5 µM (active); in [3] it was 7.52 µM (active); in assay [4] it was 25 µM (active); in [5], 58.3 µM (active) and 37.6 µM (active); in assay [6], 33 µM (active) and 5.02 µM (active); in assay [7] it was 31.9 µM (active) and 4.88 µM (active). Also, the AC50 in assay [8] is 36.9 µM (active); in [9], 33.4 µM (active); in [11], 29.8 µM (active); in assay [13], 33 µM (active) and 5.16 µM (active) and 5.38 µM (active); in assay [14], 25.5 µM (active) and 13.3 µM (active).

For the molecule `CCOP(=S)(OCC)SCSP(=S)(OCC)OCC`, the call in assay [1], in assay [2], in assay [3], in [4], in assay [5] and in [6] was inactive. For the same molecule, the outcome in assay [7], in [8], in assay [9], in assay [11], in [12] and in assay [13] was inactive. The result in assay [14], in assay [16], in assay [18] and in [19] was inactive. In addition, the AC50 in [15] is 0.168 µM (active).

As for `BrCCBr`, the call in assay [1], in [2], in [3], in assay [4], in [5] and in assay [6] was inactive. Also, the result in assay [7], in assay [8], in [9], in assay [10], in assay [20] and in assay [11] was inactive. Also, the molecule was classed as inactive in assay [12], in assay [13], in [14], in [15], in assay [16] and in assay [18]. For the same molecule, the molecule was called inactive in assay [19].

Take `C[C@]12CCC(=O)C[C@@H]1CC[C@@H]1[C@@H]2CC[C@]2(C)[C@@H](O)CC[C@@H]12`: the outcome in assay [1], in assay [2], in [3], in assay [4], in assay [5] and in assay [6] was inactive. Besides, the result in assay [8], in [9], in assay [10], in assay [11], in assay [14] and in assay [15] was inactive. In addition, the molecule was classed as inactive in [16], in assay [17] and in assay [19]. For the same molecule, the half-maximal activity concentration (AC50) was 57.9 µM (active) in assay [2]; 61.4 µM (active) and 57.3 µM (active) in assay [3]; 86.1 µM (active) in assay [4]; 51.4 µM (active) in [5]; 18.6 µM (active) in [7]; 18.3 µM (active) in assay [13]. Also, in [15], the half-maximal activity concentration (AC50) was 11.9 µM (active).

As for `COC(=O)c1sccc1S(=O)(=O)NC(=O)Nc1nc(C)nc(OC)n1`, the outcome in assay [1], in assay [2], in assay [3], in assay [4], in assay [5] and in [6] was inactive. The result in [7], in assay [8], in assay [9], in assay [20], in [11] and in assay [13] was inactive. The result in [15] was inactive.

As a reminder, the AC50 is the midpoint of the concentration-response curve, whichever way the signal moves.
